The campaign covered roughly 200,000 compounds. About 670 (0.34%) were called active. No stated cut-off is given here; in the data, active means activation above about 22%; inactive means the rest. What follows is part of a selection rich in actives, with near analogues and random picks from the rest.
Target: Peroxisome proliferator-activated receptor gamma (Homo sapiens) (UniProt P37231)
Assay: compounds enhancing SRC-2 coactivator binding to PPARgamma – biochemical, HTS, primary screen (AID 1032);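 further: 0% = vehicle and 100% = reference agonist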
Conditions: PPARgamma LBD-SRC-2 recruitment, at 8 µM, active compounds read high

Peroxisome proliferator-activated receptor gamma (Homo sapiens), sequence (P37231 whole entry, looked up): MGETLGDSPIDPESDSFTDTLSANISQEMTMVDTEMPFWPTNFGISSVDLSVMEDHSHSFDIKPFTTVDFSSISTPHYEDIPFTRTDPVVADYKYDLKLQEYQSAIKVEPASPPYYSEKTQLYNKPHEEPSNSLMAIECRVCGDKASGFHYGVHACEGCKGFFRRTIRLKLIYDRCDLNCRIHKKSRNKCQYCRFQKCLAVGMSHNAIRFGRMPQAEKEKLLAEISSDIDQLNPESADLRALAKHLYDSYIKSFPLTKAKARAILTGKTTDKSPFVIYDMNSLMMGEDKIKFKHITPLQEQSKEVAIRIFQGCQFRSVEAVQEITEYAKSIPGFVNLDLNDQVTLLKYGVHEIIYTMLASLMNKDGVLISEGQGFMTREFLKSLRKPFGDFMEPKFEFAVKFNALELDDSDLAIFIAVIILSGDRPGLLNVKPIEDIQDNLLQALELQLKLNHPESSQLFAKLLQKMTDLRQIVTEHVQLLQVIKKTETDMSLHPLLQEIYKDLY

Compound | activation
CC1=CC=CN2C1=NC(=O)CC2(C)C(=O)N(CC(=O)NC1CCCC1)c1ccccc1C (centres undefined) | 1.53% (inactive)
COc1ccc(NC(=S)NC2CCS(=O)(=O)C2)cc1 (centres undefined) | 6.88% (inactive)
COCCn1c(SCC(=O)Nc2ccc3c(c2)CCC3)nc2ccccc2c1=O | -3.24% (inactive)
COc1ccc(/C(O)=C2\C(=O)C(=O)N(Cc3ccco3)C2c2ccc(OC)cc2OC)cc1 (centres undefined) | 3.94% (inactive)
Cc1cccc(OC(=O)c2sc3ncn(C)c(=O)c3c2C)c1 | -5.78% (inactive)
N#Cc1ccc(-c2ccc(Cl)cc2)nc1Oc1ccc(F)cc1 | 322% (active)
CC(=O)c1cccc(CN2CCC(CO)(Cc3ccccc3)CC2)c1 | 4.63% (inactive)
Cc1ccc(NC(=S)N(CCCN2CCC(C)CC2)Cc2ccco2)cc1 | -0.03% (inactive)
Cc1nc(-c2ccccc2)sc1C(=O)/C=C/c1ccccc1 | 13.4% (inactive)
Cc1cccc(-c2ncc(CN3CCC(CO)(CCCc4ccccc4)CC3)cn2)c1 | 5% (inactive)
O=C(Oc1cccc(O)c1)C1CCCCC1 | 1.13% (inactive)
CCOC(=O)N1CCN(C(=O)CSc2nc(C)nc3c2c(=O)n(C)c(=O)n3C)CC1 | -8.15% (inactive)
Cc1cc(C(F)(F)F)n2ncc(-c3ccccc3)c2n1 | 6.32% (inactive)
Oc1cccc2ccc(/C=C/c3ccc(Br)s3)nc12 | -1.88% (inactive)
Cc1ccc(NC(=O)c2ccc(S(=O)(=O)NCC3CCCO3)cc2)cc1C (centres undefined) | -6.15% (inactive)
CC(C)CN1CCNC(=O)C1CC(=O)N(C)CC1CCOCC1 (centres undefined) | -4.08% (inactive)
O=C(NNc1ccccc1Cl)C(O)(c1cccc(C(F)(F)F)c1)c1cccc(C(F)(F)F)c1 | 17.2% (inactive)
CN(C)c1ccc(/C=N/N(Cc2ccccc2)c2ccccc2)cc1 | 11.9% (inactive)
Cc1c(CN2CCC(CO)(CCOc3ccccc3)CC2)[nH]c2ccc(Cl)cc12 | 3.77% (inactive)
O=C(c1nnc(-c2ccc(Cl)cc2)o1)C1CCCC1 | 5.05% (inactive)
CC(=O)Nc1ccc(S(=O)(=O)NC(C)C(=O)OCC(=O)NC2CCCC2)cc1 (centres undefined) | -3.44% (inactive)
Cc1ccc(-c2cc(C(=O)NCc3cn(C)nc3C)c3cc(Br)ccc3n2)cc1 | 37% (active)
Cn1c(=O)cc(SCC(=O)N2CCCC2)c2cc(Cl)ccc21 | 61.1% (active)
O=C(O)Cc1sc(-c2ccccc2)nc1-c1cccs1 | 34.7% (active)

From PubChem BioAssay AID1032 (The Scripps Research Institute Molecular Screening Center, 2008)
